# Measured values as given in PubChem BioAssay (NCATS).
# Inconclusive results are not listed. Activity calls are given as the source filed them. The call rests on the fitted dose curve; in most records, active means well fitted cell-killing curve with a large enough effect; inconclusive means small, poorly fitted or top-dose-only effect; inactive means no such curve, though single readings can be large or run the other way.
# Assay: qHTS of pediatric cancer cell lines to identify multiple opportunities for drug repurposing: Primary screen for A673 cells (AID 1347092); further: nearly all actives have a fitted effect of over 45% in size
# Conditions: A673 Ewing sarcoma viability, CellTiter-Glo ATP luminescence, 48 h; series mostly up to 46 µM
# From the text: Drug repurposing or repositioning has been offered as a strategy for drug development in oncology programs. This approach has special potential for childhood cancers and other rare or orphan diseases, where the expected return on new drug development has been a disincentive to pharmaceuticals. […] In this project we exploit the poly-pharmacology of drugs to discover new indications via phenotypic screening of a panel of 19 well-characterized cell lines derived from solid tumors seen in children and adolescents. The goal is to identify approved drugs with previously unrecognized anticancer properties that has the potential to reveal new mechanisms and biological processes involved in carcinogenesis or drug resistance. We employed a titration-based paradigm (quantitative high-throughput screening or qHTS), where all compounds were tested at multiple concentrations for their effect on cell viability. Concentration-response curves (CRCs) were derived directly from the primary screen, and both potency and efficacy values were used to identify compounds with robust bioactivity profiles. We screened the NIH Chemical Genomics Center (NCGC) Pharmaceutical Collection (NPC) and Mechanism Interrogation Plate (MIPE) small molecule collections of approved and investigational compounds against these cell lines; and measured metabolically active cells after 48 hours of compound treatment as a proxy for cell viability. […] Assay Submitter: Nathalia J. Martinez, National Center for Advancing Translational Sciences, National Institutes of Health, Rockville, MD, USA; email: natalia.martinez@nih.gov. Shen, M et al. Quantitative high-throughput phenotypic screening of pediatric cancer cell lines identifies multiple opportunities for drug repurposing. Oncotarget 2017 Dec 19;9(4):4758-4772. PMID 29435139.
# The cells were obtained from University of North Carolina (UNC), Pediatric Preclinical Testing Program (PPT), and Coriell Institute (CI). qHTS cell viability assay: Cells were assayed in growth media at a density of 500-1,000 cells/well. Five microliters of cells were dispensed into 1,536-well, white, solid-bottom, TC-treated plates (Greiner Bio One) using a multidrop dispenser and incubated at 37 degrees C, 5% CO2, under a humidified atmosphere for 5 hours. Twenty-three nanoliters of compounds and controls (neutral control DMSO or positive control bortezomib at final concentration of 2.3 uM) were subsequently transferred by Kalypsys pintool. For primary screens, the MIPE collection was tested at 11-point dilutions (final concentrations range from 0.78 nM to 46 µM) and the NPC collection at 8-point dilutions (final concentrations range from 0.59 nM to 46 µM). Compounds tested in follow-up screens were assayed at 11-point dilutions. Cells were incubated for 48 hours, followed by addition of 3 uL of CellTiter-Glo (Promega). After a 15min incubation at room temperature, samples were analyzed for luminescence intensity using a ViewLux High-throughput CCD imager equipped with clear filters.
# Potency means the concentration at half of the fitted maximal effect.
row,Compound,Potency
1,N#Cc1cc(NC(=O)Nc2nnc(-c3ccncc3)s2)ccc1-c1cn[nH]c1,inactive
2,Cc1onc(-c2ccccc2)c1C(=O)N[C@@H]1C(=O)N2[C@@H](C(=O)O)C(C)(C)S[C@@H]12,inactive
3,O=C(c1ccc(F)cc1)N1CCC[C@H](c2nc(-c3ccc(F)cc3)no2)C1,inactive
4,O=[N+]([O-])c1cn2c(n1)OC[C@@H](OCc1ccc(OC(F)(F)F)cc1)C2,inactive
5,CN(C)c1ccc2cc(C(=O)N[C@@H](CCCN=C(N)CCl)C(=O)NCc3ccccc3)ccc2c1,0.469 µM (active)
6,COc1ccc(Nc2cc(-c3cnc(N)nc3)nc(N3CCOCC3)n2)cn1,5.9 µM (active)
7,Nc1ccc(C(=O)Nc2cccc(-c3nc(N4CCOCC4)c4oc5ncccc5c4n3)c2)cn1,14.8 µM (active)
8,CCN(CC)CCCCNc1ncc2c(n1)N(C)C(=O)N(c1c(Cl)c(OC)cc(OC)c1Cl)C2,18.7 µM (active)
9,CC(=O)O[C@H]1C[C@@H]2CC[C@H]3[C@H]4C[C@H]([N+]5(C)CCCCC5)[C@@H](OC(C)=O)[C@@]4(C)CC[C@@H]3[C@@]2(C)C[C@H]1[N+]1(C)CCCCC1,inactive
10,Cn1cc(C2=C(c3c4n(c5ccccc35)CCC(CN)C4)C(=O)NC2=O)c2ccccc21 (stereo not given),5.9 µM (active)
11,CN1CCCN(C(=O)c2cccc(-c3ccc(C=C4C(=O)Nc5ccc(Cl)cc54)o3)c2)CC1,18.7 µM (active)
12,CN(C)CCN1C(=O)c2cccc3cc(N)cc(c23)C1=O,14.8 µM (active)
13,CN(C)CC(=O)N1CCC(c2ccc(NC(=O)c3ncc(C#N)[nH]3)c(C3=CCCCC3)c2)CC1,18.7 µM (active)
14,COc1cc(OC)c(C=CS(=O)(=O)Cc2ccc(OC)c(NCC(=O)O)c2)c(OC)c1,0.148 µM (active)
15,Cc1cnc(Nc2ccc(N3CCN(C)CC3)cc2)nc1Nc1cccc(S(=O)(=O)NC(C)(C)C)c1,1.18 µM (active)
16,CC[C@H]1OC(=O)[C@H](C)[C@@H](O[C@H]2C[C@@](C)(OC)[C@@H](O)[C@H](C)O2)[C@H](C)[C@@H](O[C@@H]2O[C@H](C)C[C@H](N(C)C)[C@@H]2O)[C@](C)(OC)C[C@@H](C)C(=O)[C@H](C)[C@@H](O)[C@]1(C)O,inactive
17,CCCNC(=O)[C@H]1O[C@H]1C(=O)N[C@H](C(=O)N1CCC[C@@H]1C(=O)OC)C(C)CC (stereo not given in full),2.35 µM (active)
18,CNC(=O)Nc1ccc(-c2nc(N3CC4CCC(C3)O4)c3cnn(C4CCC5(CC4)OCCO5)c3n2)cc1,0.372 µM (active)
19,CCOc1cc2ncc(C#N)c(Nc3ccc(OCc4ccccn4)c(Cl)c3)c2cc1NC(=O)C=CCN(C)C,0.0743 µM (active)
20,C=C1C[C@@]2(O)O[C@@]3(C[C@H]2C(C)C)[C@H](C)CC[C@H]13,inactive

row,Compound,Potency
1,CN1[C@H]2CC(OC(=O)[C@@H](CO)c3ccccc3)C[C@H]1[C@H]1O[C@H]12 (stereo not given in full),inactive
2,CC(C=CC=C(C)C=CC1=C(C)CCCC1(C)C)=CC=CC=C(C)C=CC=C(C)C=CC1=C(C)CCCC1(C)C,5.9 µM (active)
3,COC1=C2C[C@@H](C)C[C@H](OC)[C@@H](O)[C@@H](C)C=C(C)[C@H](OC(N)=O)[C@@H](OC)C=CC=C(C)C(=O)NC(=CC1=O)C2=O,4.69 µM (active)
4,N#Cc1ccc(COC[C@H]2O[C@@H](n3c(NCc4ccc(Cl)c(Cl)c4)nc4c(N)ncnc43)[C@@H](O)[C@@H]2O)cc1,7.43 µM (active)
5,COc1cc(OC)cc(-c2ccc3ncc4ccc(=O)n(-c5ccc(N6CCNCC6)c(C(F)(F)F)c5)c4c3c2)c1,0.935 µM (active)
6,Nc1ccn(C2CO[C@H](CO)O2)c(=O)n1 (stereo not given in full),inactive
7,C[C@@H]1CC[C@@]2(OC1)OC1CC3C4CC=C5CC(O)CCC5(C)C4CCC3(C)C1[C@@H]2C (stereo not given in full),inactive
8,CCc1cc(C(C)=NOCc2ccc(C3CCCCC3)c(C(F)(F)F)c2)ccc1CN1CC(C(=O)O)C1,1.48 µM (active)
9,CC(C)C[C@H](NC(=O)[C@@H](NC(=O)c1cccc(-c2ccccc2)n1)[C@@H](C)O)B(O)O,0.187 µM (active)
10,C[C@@H](NCc1cc2ccccc2[nH]1)c1cccc2ccccc12,inactive
11,Cc1nc(NC(=O)N2CCC[C@@H]2C(N)=O)sc1-c1ccnc(C(C)(C)C(F)(F)F)c1,9.35 µM (active)
12,C[C@@H](Cc1cc2c(c(C(N)=O)c1)N(CCCO)CC2)NCCOc1ccccc1OCC(F)(F)F,inactive
13,COc1ccc(CCC(=O)c2c(O)cc(O[C@@H]3O[C@H](CO)[C@@H](O)[C@H](O)[C@@H]3O[C@@H]3O[C@@H](C)[C@H](O)[C@@H](O)[C@@H]3O)cc2O)cc1O,9.35 µM (active)
14,O=C(O)C[C@H](O)C[C@H](O)C=Cc1c(C2CC2)nc2ccccc2c1-c1ccc(F)cc1,3.72 µM (active)
15,CC(=O)NC(CS)C(=O)O (stereo not given),inactive
16,CN[C@H](CC(C)C)C(=O)N[C@H]1C(=O)N[C@@H](CC(N)=O)C(=O)N[C@@H]2C(=O)N[C@H]3C(=O)N[C@H](C(=O)N[C@H](C(=O)O)c4cc(O)cc(O)c4-c4cc3ccc4O)[C@H](O)c3ccc(c(Cl)c3)Oc3cc2cc(c3O[C@@H]2O[C@H](CO)[C@@H](O)[C@H](O)[C@@H]2O[C@H]2C[C@](C)(N)[C@H](O)[C@H](C)O2)Oc2ccc(cc2Cl)[C@H]1O,inactive
17,C[C@]12CCC(=O)C=C1[C@@H]1CC1[C@H]1[C@H]3[C@@H]4C[C@H]4[C@@]4(CCC(=O)O4)[C@@]3(C)CC[C@H]12 (stereo not given in full),inactive
18,C[C@@H](Oc1ccc2[nH]nc(C=Cc3cnn(CCO)c3)c2c1)c1c(Cl)cncc1Cl,18.7 µM (active)
19,CCCCC(=O)O[C@]1(C(=O)CO)[C@@H](C)C[C@H]2[C@@H]3CCC4=CC(=O)C=C[C@]4(C)[C@@]3(F)[C@@H](O)C[C@@]21C,inactive
20,CN1C(C(=O)Nc2ccccn2)=C(O)c2sc(Cl)cc2S1(=O)=O,2.96 µM (active)
